Measurements published in PubChem BioAssay.
A number with no mark means an inactive call. Calls of active or inactive are those of the source.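 The calls were made as follows, unless noted: active = mean inhibition above 46.68%, the untreated control wells mean plus 3 SD; inactive = the rest.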

test system: transactivating tegument protein VP16 (Human herpesvirus 1), Gal4-VP16 luciferase reporter; assay: repression of VP16-driven luciferase reporter – cell-based, luminescence, high throughput, counter-screen for SRC3 inhibitor project (AID 588794; in the data active = inhibition above about 30%); conditions: mammalian cells, at 3.6 µM, stronger effect = higher value

Compound	inhibition
CCCS(=O)(=O)Nc1ccc(Nc2c3ccccc3nc3ccccc23)c(OC)c1	17.1%
CC(C)(C)n1ncc2c(=O)n(CC(=O)OCc3ccccc3)cnc21	17%
C[n+]1c2n(c3ccccc31)N=C(c1ccc(Br)cc1)CS2	24.7%
CN(C(=O)COC(=O)/C=C/c1cccc([N+](=O)[O-])c1)C1CCS(=O)(=O)C1 (configuration not stated)	32.4% (active)
Cc1ccc(C)c(NC(=O)c2ccccc2NS(=O)(=O)c2cc([N+](=O)[O-])ccc2C)c1	25.5%
CC(C)CC(=O)/C(=C\c1ccc(Cl)cc1Cl)n1cncn1	48.8% (active)
CC(=O)c1ccc(Nc2ncnc3ccc(Br)cc23)cc1	39.7% (active)
O=C(Nc1ccc([N+](=O)[O-])cc1)Nc1ccc(OC(F)F)c(Cl)c1	32.5% (active)
CC(C)c1ccc(-c2nnn(CCC(=O)O)n2)cc1	46.8% (active)
COC(=O)c1c(C)oc2ccc(N(C(=O)c3ccncc3)S(=O)(=O)c3ccc(C)cc3C)cc12	36.2% (active)
CCC(=O)Nc1cc2nn(-c3ccc(C)cc3)nc2cc1C	-33.2%
CC(=O)NC(c1ccccc1)c1cc(Cl)c2cccnc2c1O (configuration not stated)	30.1% (active)
Cn1c(/C(C#N)=C/c2ccc(-c3ccc(S(N)(=O)=O)cc3)o2)nc2ccccc21	27.3%
CCCCC(=O)OCC(=O)C1(O)Cc2c(O)c3c(c(O)c2C(OC2CC(NC(=O)C(F)(F)F)C(O)C(C)O2)C1)C(=O)c1c(OC)cccc1C3=O (configuration not stated)	10.2%
CC(O)CC(C(=O)NNc1ccccc1)C(=O)NNc1ccccc1 (configuration not stated)	16%
CCOc1cc(/C=C2\CN(C)C/C(=C\c3ccc(O)c(OCC)c3)C2=O)ccc1O	60.4% (active)
CC(C)(C)c1nnc(N/N=C/c2cc(Br)ccc2O)n(N)c1=O	69.2% (active)
CC(C)n1c(-c2cccnc2)nc2cnccc21	26.9%
OCCN1CCN(C(=S)c2ccc(-c3ccccc3)cc2)CC1	4.96%
O=C1C(F)=CC(COC(c2ccccc2)(c2ccccc2)c2ccccc2)OC1n1cc(F)c(=O)[nH]c1=O (configuration not stated)	60.3% (active)
Cc1c(-c2ccccc2)oc2c(C(=O)N3CCN(c4ccc([N+](=O)[O-])cc4)CC3)cccc2c1=O	32.5% (active)
Clc1ccc(-c2csc3ncnc(NCCN4CCOCC4)c23)cc1	25.3%
COc1ccc(-c2cn[nH]c2C)cc1OC	10.4%

target: Nuclear receptor coactivator 1 (Homo sapiens) (UniProt Q15788); assay: NCOA1 GAL4-fusion reporter inhibition – cell-based, luminescence, quadruplicate, confirmation (AID 588820); conditions: HEK293 GAL4-SRC1 luciferase reporter, at 3.6 µM, stronger effect = higher value;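 also: 0% = DMSO wells and 100% = gossypol 36 µM treated wells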
Sequence (Q15788 whole entry, looked up, the tested form may be a part): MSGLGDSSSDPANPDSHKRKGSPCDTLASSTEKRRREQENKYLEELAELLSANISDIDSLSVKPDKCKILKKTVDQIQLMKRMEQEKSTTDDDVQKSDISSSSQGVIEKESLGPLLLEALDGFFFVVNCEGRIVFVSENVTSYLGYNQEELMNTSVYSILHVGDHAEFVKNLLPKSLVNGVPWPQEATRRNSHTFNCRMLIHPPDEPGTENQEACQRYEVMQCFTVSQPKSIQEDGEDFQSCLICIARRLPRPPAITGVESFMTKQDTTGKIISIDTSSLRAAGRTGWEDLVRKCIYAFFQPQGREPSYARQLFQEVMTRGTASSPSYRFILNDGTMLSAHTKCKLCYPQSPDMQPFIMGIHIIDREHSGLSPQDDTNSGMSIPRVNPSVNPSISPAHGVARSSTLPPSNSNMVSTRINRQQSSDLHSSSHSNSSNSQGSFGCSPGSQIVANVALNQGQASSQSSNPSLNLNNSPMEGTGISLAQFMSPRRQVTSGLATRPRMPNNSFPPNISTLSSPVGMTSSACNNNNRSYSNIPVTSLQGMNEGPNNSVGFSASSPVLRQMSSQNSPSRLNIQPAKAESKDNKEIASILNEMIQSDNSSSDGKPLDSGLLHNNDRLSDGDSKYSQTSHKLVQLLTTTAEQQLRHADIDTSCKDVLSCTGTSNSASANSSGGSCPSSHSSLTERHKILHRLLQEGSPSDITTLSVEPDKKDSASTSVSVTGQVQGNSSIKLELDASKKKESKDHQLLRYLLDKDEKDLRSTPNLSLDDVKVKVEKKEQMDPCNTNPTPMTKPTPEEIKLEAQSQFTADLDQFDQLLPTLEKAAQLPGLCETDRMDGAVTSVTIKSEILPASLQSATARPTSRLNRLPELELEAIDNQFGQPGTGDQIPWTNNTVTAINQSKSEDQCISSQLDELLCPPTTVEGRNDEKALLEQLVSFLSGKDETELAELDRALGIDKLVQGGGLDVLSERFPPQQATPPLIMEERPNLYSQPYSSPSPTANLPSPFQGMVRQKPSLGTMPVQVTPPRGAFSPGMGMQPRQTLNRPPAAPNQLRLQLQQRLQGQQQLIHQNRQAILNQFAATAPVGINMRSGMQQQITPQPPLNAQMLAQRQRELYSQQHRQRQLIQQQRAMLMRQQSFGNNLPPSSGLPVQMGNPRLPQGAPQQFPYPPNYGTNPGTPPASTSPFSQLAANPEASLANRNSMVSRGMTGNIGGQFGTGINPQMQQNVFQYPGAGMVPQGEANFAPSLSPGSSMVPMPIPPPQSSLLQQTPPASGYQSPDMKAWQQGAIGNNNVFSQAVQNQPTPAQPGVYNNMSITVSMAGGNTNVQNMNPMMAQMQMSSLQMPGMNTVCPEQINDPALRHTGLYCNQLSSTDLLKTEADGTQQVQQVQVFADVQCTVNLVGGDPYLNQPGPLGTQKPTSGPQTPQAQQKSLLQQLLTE

Compound	inhibition
Cc1ccc(C(=O)CSc2cnc3ccccc3n2)cc1C	-96.7%
Cn1c(=O)c2c(nc(Oc3ccc4ccccc4c3)n2C)n(C)c1=O	53.3% (active)
CC(=O)N1CCN(c2ccc(Oc3ncnc4sccc34)cc2)CC1	27.3%
COc1ccc(-c2cn[nH]c2N)c(OC)c1	43.9%
Cc1ccc(NC(=O)NC2CC(=O)N(c3ccc4c(c3)OCCO4)C2)cc1C (configuration not stated)	46%
Cc1cc(=O)[nH]c(Nc2cccc(C(F)(F)F)c2)n1	49.4% (active)
CC1CCN(Cc2c(C(=O)N/N=C/c3cc(Br)ccc3O)nnn2-c2nonc2N)CC1	84.8% (active)
CC(=O)c1cccc(NC(=O)Nc2cccnc2)c1	58% (active)
O=C(CCSc1nc2ccccc2s1)N/N=C/c1c(O)ccc2ccccc12	36%
N=c1c2c(-c3ccccc3)c(-c3ccccc3)n(Cc3ccco3)c2ncn1CCCn1ccnc1	43.8%
COc1cc(Cl)cc(/C=N\NC(=O)c2ccc3c(c2)OCO3)c1O	30.5%
O=C(N/N=C/c1sc(N2CCOCC2)nc1-c1ccccc1)c1cccc(S(=O)(=O)N2CCCC2)c1	50.8% (active)
Cc1ccc(N=c2c([N+](=O)[O-])nn(-c3ccc4c(c3)OCCO4)n2O)cc1F	19.9%
O=C(c1ccncc1)N(Cc1cc2ccccc2[nH]c1=O)C1CCCCC1	42.2%
COc1ccc(Cl)cc1Nc1nc(-c2sc(NC(=O)C(C)(C)C)nc2C)cs1	14.5%
O=C(/C=C/c1ccc(OCCCF)cc1)Nc1ccnc(-c2cccnc2)n1	-25.6%
CCCS(=O)(=O)Nc1ccc(Nc2c3ccccc3nc3ccccc23)c(OC)c1	56.8% (active)
CC(C)(C)n1ncc2c(=O)n(CC(=O)OCc3ccccc3)cnc21	-21.8%
C[n+]1c2n(c3ccccc31)N=C(c1ccc(Br)cc1)CS2	-14.8%
CN(C(=O)COC(=O)/C=C/c1cccc([N+](=O)[O-])c1)C1CCS(=O)(=O)C1 (configuration not stated)	41.6%

Compound	inhibition
Cc1ccc(C)c(NC(=O)c2ccccc2NS(=O)(=O)c2cc([N+](=O)[O-])ccc2C)c1	21%
CC(C)CC(=O)/C(=C\c1ccc(Cl)cc1Cl)n1cncn1	14.1%
CC(=O)c1ccc(Nc2ncnc3ccc(Br)cc23)cc1	56.4% (active)
O=C(Nc1ccc([N+](=O)[O-])cc1)Nc1ccc(OC(F)F)c(Cl)c1	10.3%
CC(C)c1ccc(-c2nnn(CCC(=O)O)n2)cc1	41.3%
COC(=O)c1c(C)oc2ccc(N(C(=O)c3ccncc3)S(=O)(=O)c3ccc(C)cc3C)cc12	-7%
CCC(=O)Nc1cc2nn(-c3ccc(C)cc3)nc2cc1C	-102%
CC(=O)NC(c1ccccc1)c1cc(Cl)c2cccnc2c1O (configuration not stated)	36%
Cn1c(/C(C#N)=C/c2ccc(-c3ccc(S(N)(=O)=O)cc3)o2)nc2ccccc21	-4.53%
CCCCC(=O)OCC(=O)C1(O)Cc2c(O)c3c(c(O)c2C(OC2CC(NC(=O)C(F)(F)F)C(O)C(C)O2)C1)C(=O)c1c(OC)cccc1C3=O (configuration not stated)	29.3%
CC(O)CC(C(=O)NNc1ccccc1)C(=O)NNc1ccccc1 (configuration not stated)	-6.15%
CCOc1cc(/C=C2\CN(C)C/C(=C\c3ccc(O)c(OCC)c3)C2=O)ccc1O	-18.5%
CC(C)(C)c1nnc(N/N=C/c2cc(Br)ccc2O)n(N)c1=O	72% (active)
CC(C)n1c(-c2cccnc2)nc2cnccc21	38.1%
OCCN1CCN(C(=S)c2ccc(-c3ccccc3)cc2)CC1	36.8%
O=C1C(F)=CC(COC(c2ccccc2)(c2ccccc2)c2ccccc2)OC1n1cc(F)c(=O)[nH]c1=O (configuration not stated)	-11.1%
Cc1c(-c2ccccc2)oc2c(C(=O)N3CCN(c4ccc([N+](=O)[O-])cc4)CC3)cccc2c1=O	45.9%
Clc1ccc(-c2csc3ncnc(NCCN4CCOCC4)c23)cc1	46.6%
COc1ccc(-c2cn[nH]c2C)cc1OC	12.1%
